The source of these data is ChEMBL document CHEMBL4513155, “CO-ADD screening of University of Sydney (Australia) compounds” (2021).

In one experiment the test system is Klebsiella pneumoniae. To be noted: Concentration 32 ug.mL-1; ASSAY_TEST Inhibition of Bacterial Growth; detection method Absorption (OD600); MEDIA CAMHB; plate type 384well; NBS; CORNING #3640; time 18 hr.
The test system of a further experiment is Candida albicans. As to conditions: 32 ug/mL.
The subject of a further experiment is Cryptococcus neoformans. To be noted: Concentration 32 ug.mL-1; ASSAY_TEST Inhibition of Fungal Growth; detection method Resazurin; Absorption (OD600-OD570); plate type 384well; NBS; CORNING #3640. A general note: The colour change of resazurin is a common sign of viable cells or microbes.

Measured potencies and affinities stand elsewhere.

As for `CN(C)C(COc1cncc2nnc(-c3ccc(C#N)cc3)n12)c1ccc(F)c(F)c1` (stereo unspecified), the Inhibition in the experiment on Klebsiella pneumoniae is 3.41%; in the experiment with Candida albicans it was 5.98%; in the experiment with Cryptococcus neoformans, -16.61%.
For `Fc1ccc(CCOc2cncc3nnc(-c4ccc(Cl)cc4)n23)cc1F` the same measures were -4.32%, 7.82% and -0.27%.
In the case of `Fc1ccc(CCOc2cncc3nnc(-c4ccc(C(F)(F)F)nc4)n23)cc1F`, the results for the Inhibition in the experiment on Klebsiella pneumoniae, in the experiment with Candida albicans and in the experiment on Cryptococcus neoformans were -0.34%, 2.23% and -5.49%, respectively.
`O.O=C1c2cccc3c(-n4cc(CN5CCCNCCN(Cc6cn(-c7ccc8c9c(cccc79)C(=O)N(CCCO)C8=O)nn6)CCCNCC5)nn4)ccc(c23)C(=O)N1CCCO.[Cl-].[Cl-].[Zn+2]`: the Inhibition is 2.32% in the experiment with Klebsiella pneumoniae, 7.28% in the experiment on Candida albicans and -0.18% in the experiment on Cryptococcus neoformans.
In the case of `N#Cc1ccc(-c2nnc3cncc(OCC(O)c4ccc(F)c(F)c4)n23)cc1` (stereo unspecified), the Inhibition is -1.23% with Klebsiella pneumoniae, 4.19% with Candida albicans and -9.99% in the experiment on Cryptococcus neoformans.
`COC(COc1cncc2nnc(-c3ccc(C#N)cc3)n12)c1ccc(F)c(F)c1` (stereo unspecified): the Inhibition was -1.15% in the experiment on Klebsiella pneumoniae, 2.84% in the experiment with Candida albicans and -10.36% in the experiment on Cryptococcus neoformans.
With `CCN1C(=O)c2cccc3c(-c4cn(CCN5CCCNCCN(CCn6cc([C@]7(O)CC[C@H]8[C@@H]9CCc%10cc(O)ccc%10[C@H]9CC[C@@]87C)nn6)CCCNCC5)nn4)ccc(c23)C1=O.OCCN1CCN(CCCN2c3ccccc3Sc3ccc(Cl)cc32)CC1.[O-][Cl+3]([O-])([O-])[O-].[O-][Cl+3]([O-])([O-])[O-].[Zn+2]`, the Inhibition in the experiment on Klebsiella pneumoniae is -7.97%; in the experiment with Candida albicans, 5.51%; in the experiment with Cryptococcus neoformans it was 7.03%.

What is called Inhibition is the relative decrease from the control value, in per cent.
